In a collection of fitness landscapes (doi:10.1126/science.1257360) one finds enrichment ratio data, which are given here for 154 variants.

In all, about 140,000 sequences were measured (“enrichment ratio after two sorts for PhoP signalling”: median about 0, highest 2% from about 11 on). The list comes from a sample in which the highest values are over-represented; it also holds similar and randomly drawn sequences.

To fix the notation:
B1: PhoQ; a variant is named by its letters at X, in order, P23837 (parent)
chain: MKKLLRLFFPLSLRVRFLLATAAVVLVLSLAYGMVALIGYSVSFDKTTFRLLRGESNLFYTLAKWENNKLHVELPENIDKQSPTMTLIYDENGQLLWAQRDVPWLMKMIQPDWLKSNGFHEIEADVNDTSLLLSGDHSIQQQLQEVREDDDDAEMTHSVAVNVYPATSRMPKLTIVVVDTIPVELKSSYMVWSWFIYVLSANLLLVIPLLWVAAWWSLRPIEALAKEVRELEEHNRELLNPATTRELTSLVRNLNRLLKSERERYDKYRTTLTDLTHSLKTPLXXLQXXLRSLRSEKMSVSDAEPVMLEQISRISQQIGYYLHRASMRGGTLLSRELHPVAPLLDNLTSALNKVYQRKGVNISLDISPEISFVGEQNDFVEVMGNVLDNACKYCLEFVEISARQTDEHLYIVVEDDGPGIPLSKREVIFDRGQRVDTLRPGQGVGLAVAREITEQYEGKIVAGESMLGGARMEVIFGRQHSAPKDE

The variants in the assay derive from B1. The assay is described as follows: enrichment ratio after two sorts for PhoP signalling (ratio (wild type AVST 3.29)); higher = more functional. The note with it: with PhoP (E. coli).
For the variant DGIY, the enrichment ratio was no more than 0.25. KFTT: the enrichment ratio was no more than 0.25. On to MWVS, for which the enrichment ratio was no more than 0.25. Turning to NKPN, the enrichment ratio is no more than 0.25. As for STYR, the enrichment ratio was no more than 0.25.

With AVCI, the enrichment ratio amounted to 21.8.

As to AVCS, the enrichment ratio stood at 8.99. For AVCE, the enrichment ratio was no more than 0.25.

Take RVVQ: the enrichment ratio was no more than 0.25. On to VRPL, for which the enrichment ratio was no more than 0.25.

Consider IQLV, for which the enrichment ratio is no more than 0.25. To ACIQ belongs 11.8; to AEIA, 15.4; to AEHP, no more than 0.25. To ACVQ belongs 2.26. With ACHP, the enrichment ratio was no more than 0.25. For the variant AEFQ, the enrichment ratio worked out at 3.73. With AEIE, the enrichment ratio was no more than 0.25. The result for AEIV reads 4.76; that for AQHP, no more than 0.25. Take AQIQ: the enrichment ratio was 27.9. The result for AEIQ reads 24.4; that for AQQQ, no more than 0.25. To KAHK belongs no more than 0.25; to LFVQ, no more than 0.25; to MTRG, no more than 0.25. To YDCD belongs no more than 0.25; to TFDY, no more than 0.25; to SERL, no more than 0.25. On to WHLP, for which the enrichment ratio is no more than 0.25. To KMMG belongs no more than 0.25; to AEPM, 0.861. To AEII belongs 16.4; to AEIS, 10.8; to AKIQ, no more than 0.25.

Turning to AEYL, the enrichment ratio is 6.74. The result for AENL reads no more than 0.25. In the case of AEIM, the enrichment ratio was found to be 15.7. With AEIT, the enrichment ratio was 2.48. Turning to AHIQ, the enrichment ratio is no more than 0.25. Turning to ADIQ, the enrichment ratio is 21.4. The result for AEIL reads 28.2. As for THTQ, the enrichment ratio was determined as 1.45. As to EWAP, the enrichment ratio is no more than 0.25. To GFIS belongs no more than 0.25; to LHFN, no more than 0.25.

With NVLT, the enrichment ratio was no more than 0.25. The result for SCYK reads no more than 0.25; that for DWIV, no more than 0.25. In the case of KRHG, the enrichment ratio is no more than 0.25. To NHPL belongs no more than 0.25; to KIDW, no more than 0.25; to GARI, no more than 0.25.

As to QYLE, the enrichment ratio is no more than 0.25.

As for FEPL, the enrichment ratio was no more than 0.25.

As to QQSM, the enrichment ratio was found to be 13.3. On to QPSM, for which the enrichment ratio was no more than 0.25. For QRSM, the enrichment ratio is no more than 0.25.

With TPSM, the enrichment ratio is no more than 0.25.

For the variant QDSM, the enrichment ratio was no more than 0.25. To QSSM belongs 15.9; to QIAI, 2.26. Turning to SIKG, the enrichment ratio is no more than 0.25. Take LGAF: the enrichment ratio is no more than 0.25. The result for VRDP reads no more than 0.25; that for HMSS, no more than 0.25; that for PMDA, no more than 0.25. To SGDG belongs no more than 0.25. In the case of SGWG, the enrichment ratio is no more than 0.25.

For SGTI, the enrichment ratio stood at 16.7.

On to SGTS, for which the enrichment ratio was found to be 7.16. The result for SGTA reads 7.55; that for SGTG, 15.9. As for AGFW, the enrichment ratio was no more than 0.25.

For the variant VWNV, the enrichment ratio is no more than 0.25.

Regarding GLKA, the enrichment ratio is no more than 0.25. To ENWV belongs no more than 0.25; to NKIG, no more than 0.25. For PDHR, the enrichment ratio was no more than 0.25. As for HRML, the enrichment ratio was no more than 0.25. As to KAML, the enrichment ratio is no more than 0.25. The result for HYML reads no more than 0.25; that for TAML, 25.8; that for HTML, 11.7. Consider NAML, for which the enrichment ratio was no more than 0.25. Turning to DPPS, the enrichment ratio was no more than 0.25. The result for SQCY reads 12.2; that for QECY, no more than 0.25. Take MECY: the enrichment ratio was 4.09. To TECY belongs 16.2.

For KYCY, the enrichment ratio was no more than 0.25.

RNCY: the enrichment ratio was no more than 0.25.

With SNCY, the enrichment ratio came to 7.63.

For the variant TQCY, the enrichment ratio was 15.8. The result for IQCY reads no more than 0.25; that for SECY, 13.7. The result for SRCY reads no more than 0.25; that for DWCY, no more than 0.25. To GSCQ belongs 8.75. For GDAQ, the enrichment ratio was no more than 0.25. For the variant TRTV, the enrichment ratio is 9.35. Take SEWD: the enrichment ratio was no more than 0.25.

KVEG: the enrichment ratio is no more than 0.25. The result for LQIG reads no more than 0.25. To EQTT belongs no more than 0.25; to SETT, 12.6. The result for YTTT reads no more than 0.25.

Regarding TQTT, the enrichment ratio was found to be 23.1. AKTT: the enrichment ratio is 3.25. With KYTT, the enrichment ratio was no more than 0.25. Regarding FQTT, the enrichment ratio was no more than 0.25. To SRTT belongs no more than 0.25; to LTTT, no more than 0.25; to TKTT, 11.6. To MKTT belongs no more than 0.25; to TTTT, 12.1. The result for YAIP reads no more than 0.25; that for IDRF, no more than 0.25; that for ATER, no more than 0.25. For NGCY, the enrichment ratio is no more than 0.25. PIGE: the enrichment ratio was no more than 0.25. For the variant SMQQ, the enrichment ratio is no more than 0.25. Turning to IGVV, the enrichment ratio is no more than 0.25. The result for ISAV reads 0.486; that for ADQP, no more than 0.25; that for APWD, no more than 0.25. To PTFA belongs no more than 0.25. The result for KRKW reads no more than 0.25; that for MIGL, 1.45. Turning to TSTT, the enrichment ratio was determined as 15.1. The result for ICTT reads 11.9; that for SITT, 6.9. For SQTT, the enrichment ratio was 11.4. For SPTT, the enrichment ratio was no more than 0.25.

For the variant FCTT, the enrichment ratio was no more than 0.25. To VCTT belongs no more than 0.25. To KSTT belongs no more than 0.25; to KCTT, no more than 0.25; to SCTT, 11.4. To LCTT belongs no more than 0.25; to MMTT, no more than 0.25.

Take GPRY: the enrichment ratio is no more than 0.25. To TYWS belongs no more than 0.25; to LGDG, 0.39. The result for IKPA reads no more than 0.25; that for YKHD, no more than 0.25; that for TNPV, no more than 0.25. To YHGA belongs no more than 0.25. As for TSAQ, the enrichment ratio is 19.6. To KSAQ belongs no more than 0.25. NSAQ: the enrichment ratio was no more than 0.25. Consider TDAQ, for which the enrichment ratio is 13.4. With FDAQ, the enrichment ratio is no more than 0.25. For LTAQ, the enrichment ratio was no more than 0.25.
